ATXN2 expr inh: reduces ATXN2 reporter expression in HEK-293 cells; HEK-293 ATXN2-luciferase reporter, luminescence, 24 h; Potency, µM (highest dose often 57 µM), for inactives: top-dose activity change, negative = inhibition, actives largely listed as inhibitors; hit rate 0.72% among 360,000; AID 1745845; further: on the % scale 0 is the no-effect control and ±100 the full control effect; nearly all actives have a fitted effect of over 55% in size
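ATXN2-luciferase reporter cells (luciferase flanked by upstream and downstream ATXN2 gene portions) were treated 24 h at 37 °C with compounds at up to 57 uM. SteadyGlo luminescence gave expression; GF-AFC fluorescence gave viability.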
HT1080NT lethal: kills 2HG-producing HT-1080-NT fibrosarcoma cells | HT-1080-NT fibrosarcoma viability, CellTiter-Glo ATP luminescence, 48 h | Potency, µM (top dose mostly 46.1 µM), without a hit: at the highest dose activity, negative = less viability, most hits filed as cytotoxic | hit rate 1.6% among 360,000;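 further: NT is the 2HG producing partner of a matched IDH1 knockdown line; 0% = DMSO-treated cells and -100% = media-only wells without cells; nearly all actives have a fitted effect of over 55% in size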
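Toxicity toward the 2HG-producing NT line was scored as %Activity, normalised to DMSO and no-cell wells, from CellTiter-Glo luminescence after 48 hours' treatment.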
S2 tox: cell viability loss in ATXN counter-screen; S2 cells (HEK-293 line with an ATXN2-luciferase reporter) viability, CellTiter-Fluor protease fluorescence, 24 h; hit rate 0.49% among 400,000; Potency, µM (titrated, usually from 56.7 µM), most hits filed as cytotoxic; further: nearly all actives have a fitted effect of over 40% in size
HepG2 viability: kills HepG2 cells in TGF-b inhibitor counter-screen; HepG2 CAGA-GFP viability, ATP luminescence, 18 h; Potency, µM (doses to about 46.1 µM), without a hit: at the highest dose activity change, negative = cytotoxicity, actives largely listed as cytotoxic; hit rate 0.76% among 410,000; AID 588856
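CellTiter-Glo luminescence gave cytotoxicity after 18 hours at 37 degrees C. The cells were HepG2 CAGA-GFP in 1% FBS DMEM, stimulated with 500 pg/mL TGF-beta after compound addition. %Activity was normalised to no-cell wells (complete cell-killing) and DMSO (no toxicity), and curves were fitted and classified.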
TGFb inhibitor: blocks TGF-b signaling | HepG2 CAGA-GFP TGF-b/SMAD3 reporter, GFP fluorescence, 18 h; TGF-beta stimulated, 500 pg/mL final | hit rate 1.2% among 410,000 | Potency, µM (titrated, usually from 46.1 µM), for inactives: top-dose activity, negative = inhibition, usual class: inhibitors; further: on the % scale 0 is the no-effect control and ±100 the full control effect; nearly all actives have a fitted effect of over 65% in size
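First, reporter cells (HEPG2 CAGA-GFP) rested 2 h at 37 degrees C. Next, compounds were pinned in and TGF-beta added to 500 pg/mL final. After 18 h, GFP was imaged per cell and summed per well.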
HT1080 IDH1KD tx: kills HT-1080 cells with IDH1 knockdown. Potency, µM (doses to about 46.1 µM), for the others: at the highest dose activity, negative = toxicity, hits mostly cytotoxic. hit rate 2% among 360,000. HT-1080 IDH1 knockdown viability, ATP luminescence, 48 h;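 further: 0% = DMSO wells and -100% = cell-free medium wells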
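Cytotoxicity counter-line: IDH1KD HT-1080, 48 h, CellTiter-Glo. Curves classed by r2, magnitude and activity.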
The depositor's hits bear a star; i = inactive; ? = inconclusive; nt = no result given; ! = not confirmed by another sample. The list is not random: actives were taken first. Their share in the collection is about 3.8%. The call rests on the fitted dose curve; in most records, active means well fitted curve in the direction sought with a large enough effect; inconclusive means small, poorly fitted or top-dose-only effect, or another doubt; inactive means no such curve, though single readings can be large; an effect the other way counts as inactive or inconclusive. Potency means the concentration at half of the fitted maximal effect.

SMILES	ATXN2 expr inh	HT1080NT lethal	S2 tox	HepG2 viability	TGFb inhibitor	HT1080 IDH1KD tx
Cc1ccc(-n2ncc(C(=O)Nc3ccc4c(c3)OCCO4)c2C2CCN(C(=O)OC(C)(C)C)CC2)cc1C	nt	nt	nt	2%	-4%	nt
CC(C)c1onc(-c2c(Cl)cccc2Cl)c1COc1ccc(C=Cc2cccc(C(=O)O)c2)c(Cl)c1	44%	nt	nt	nt	nt	nt
COc1cc(OC)cc(-c2cc3nc(C)c(CCC(=O)NCc4ccc(Cl)cc4)c(C)n3n2)c1	?	nt	?	-36%	?	nt
COc1cc(N=C2C(=O)N3c4c(cccc42)C(C)=CC3(C)C)cc(OC)c1	1%	1%	i	-6%	?	-1%
CCCCN(CC)C(=O)CSc1nc2n[nH]c(C)c2c(=N)n1-c1ccc(CC)cc1	nt	nt	nt	-69%	1.4µM*	nt
N#CCC(=O)N/N=C/c1cc(-c2ccccc2)n(-c2ccc(Cl)cc2)c1-c1ccccc1	-34%	?	nt	11%	?	21µM*
CCOc1ccc(C(=O)OCc2cc(=O)n3nc(C4CCCCC4)sc3n2)cc1	-1%	nt	i	0%	-7%	nt
O=C(NCCCN1CCc2ccccc2C1)Nc1ccc(Br)cc1	13%	?	i	-48%	0%	18µM*
CCNc1nc(NCC)nc(-n2cc(C(=O)c3cc(Cl)ccc3O)cn2)n1	nt	nt	nt	10%	25%	nt
Cc1ccc(CN(CC(O)COc2cccc3[nH]cc(C)c23)C(C)(C)C)cc1 (stereo not drawn)	nt	?	?	13µM*	?	-17%
CC1(c2nnc(-c3cccc(Cl)c3)o2)CC(c2ccc(Cl)cc2)=NO1 (stereo not drawn)	2%	8%	i	-10%	16µM*	7%
Cc1oc(-c2ccccc2Cl)nc1CS(=O)CC(=O)NCc1ccc(Cl)cc1 (stereo not drawn)	-3%	-18%	i	-18%	8.9µM*	0%
N=c1n(CCCOc2ccccc2Cl)c2ccccc2n1CC(N)=O	?	?	i	-188%	13µM*	?
c1ccc(Cc2nnc(Sc3ccccc3)c3ccccc23)cc1	-38%	?	i	20µM*	?	11µM*
C=CCNc1nc(NCCOC)c2sc(-c3ccccc3)cc2n1	?	?	?	-43%	?	?
COc1ccc(C[C@H]2CN3C(=NC[C@@H]3Cc3ccccc3)N2CCNC(=O)c2ccc(C)c(Br)c2)cc1	22µM*	?	nt	13µM*	?	?
CCOC(=O)c1c(C)sc2c1N(C(=O)CCl)c1cc(Cl)ccc1S2	?	23µM*	18µM*	-90%	?	18µM*
CCOC(=O)c1ccc(NC(=O)NCCOCCn2c(=O)oc3ccccc32)cc1	-18%	nt	i	-11%	?	nt
Cc1cc(SCC(=O)Nc2cccc(S(=O)(=O)NC3=NCCCCC3)c2)c(C)cc1Br	?	?	i	-21%	?	13µM*
CN1CCN(c2ccccc2NC(=O)c2ccc(N3CCCC3)c([N+](=O)[O-])c2)CC1	-23%	13µM*	?	7%	10%	?
COc1ccc(CCNCC(O)Cn2c3ccccc3c3ccccc32)cc1OC (stereo not drawn)	?	-6%	?	11µM*	?	23µM*
O=C(Nc1nc2cc3c(cc2s1)OCO3)C1=COCCO1	?	13µM*	i	8.9µM*	-3%	18µM*
COc1cccc(N(C(=O)CCl)C(C(=O)NCCc2ccccc2)c2cccs2)c1 (stereo not drawn)	?	1.6µM*	32µM*	-106%	13µM*	1.3µM*
COc1cccc(C(=O)Nc2nnc(-c3cccs3)o2)c1	?	-28%	28µM*	-26%	-24%	-25%
COC(=O)c1cc(S(=O)(=O)N(Cc2ccccc2)C(C)(C)C)c[nH]1	-29%	?	i	-22%	-4%	23µM*
SMILES	ATXN2 expr inh	HT1080NT lethal	S2 tox	HepG2 viability	TGFb inhibitor	HT1080 IDH1KD tx
C[C@@H]1CN([C@@H](C)CO)C(=O)Cc2cc(NS(=O)(=O)c3ccccc3)ccc2O[C@H]1CN(C)Cc1ccncc1	5%	1%	i	-18%	?	3%
CCc1nnc(N/N=C/c2ccc(N3CCC(C)CC3)c([N+](=O)[O-])c2)n1N	-22%	?	i	11µM*	10µM*	33µM*
COc1ccc(CCNC2CCc3ccccc3C2)cc1 (stereo not drawn)	nt	-11%	nt	-29%	-10%	-14%
CNC(=O)c1ccccc1Sc1ccc2c(C=Cc3ccccn3)n[nH]c2c1	9%	nt	nt	nt	nt	nt
Cc1c(O)cccc1C(=O)N[C@@H](CSc1ccccc1)[C@H](O)CN1C[C@H]2CCCC[C@H]2C[C@H]1C(=O)NC(C)(C)C	20µM*!	13µM*	11µM*	16µM*!	?	18µM*
CC1(Cc2cc(Cl)ccc2C(F)(F)F)C(=O)Nc2ccc(OC(F)(F)F)cc21 (stereo not drawn)	?	?	?	-101%	?	21µM*
COc1cc2nc(N(C)C)c(CNC3CCOC(C)(C)C3)cc2c(OC)c1OC (stereo not drawn)	nt	nt	i	nt	nt	nt
CC(C)CCCC(C)NCCC(C)C (stereo not drawn)	-2%	nt	i	nt	nt	nt
CC(C)(C)n1ncc2c(=O)n(Cc3ccc(C#N)c(F)c3)cnc21	nt	nt	nt	-1%	-3%	nt
COc1ccc(C2CC(O)(c3ccccc3)Oc3cc(OC)ccc32)cc1 (stereo not drawn)	-18%	?	?	13µM*!	18µM*	?
NC(=S)N/N=C/c1ccc(-c2cc(Cl)cc(Cl)c2)o1	-8%	5%	?	-28%	?	8%
Cc1c(C(=O)OC2CCCCC2)[nH]c2c1C(=O)CC(c1ccccc1Cl)C2 (stereo not drawn)	-5%	nt	?	-1%	31%	nt
NNC(=O)/C(=N/Nc1ccccc1)S(=O)(=O)c1ccc(Cl)cc1	14µM*	?	?	-3%	-34%	?
COc1ccc(CCNC(=O)C(=O)NCC(c2ccco2)S(=O)(=O)c2ccccc2)cc1OC (stereo not drawn)	nt	nt	nt	-27%	?	nt
CCOc1ccc2nc(NC(=O)c3ccoc3C)sc2c1	2%	2.3µM*	i	1.8µM*	-15%	3.7µM*
COc1cccc(NC(=O)c2csc3c2CCCCC3)c1	53%	nt	i	-38%	?	nt
COc1ccc(OC)c(C=C2CCc3ccccc3C2=O)c1	0%	?	?	3%	-23%	?
O=C(C[N+]1(CCO)CCOCC1)c1ccc(F)c2ccccc12	nt	nt	nt	4%	14%	nt
C(=C/c1nccc2c1[nH]c1ccccc12)/c1ccc2c(c1)OCO2	1%	?	nt	-49%	?	16µM*
CC(C)C[C@H](NC(=O)c1nc[nH]c1C(=O)NC(c1ccccc1)c1ccccc1)C(=O)OCc1ccccc1	-10%	-24%	?	-18%	?	-28%
C[C@@H]1CCCCCCCCC(=O)OCCN[C@H](C)CCCCCCCCC(=O)OCCN[C@H](C)CCCCCCCCC(=O)OCCN1	?	-26%	20µM*	-64%	16µM*	-24%

High-throughput results deposited in PubChem by National Center for Advancing Translational Sciences (NCATS).
